From PubChem BioAssay (NCATS)
Results filed as inconclusive are left out. Unless noted, calls come from the whole dose curve; as a rule, active = well fitted curve in either direction with a large enough effect (not every such curve was filed as active); inconclusive = small, poorly fitted or top-dose-only effect, or another doubt; inactive = flat fitted curve, though single readings scatter.

Assays:
[1] = AP1 Signaling Pathway (AID 357); details: ME-180 AP-1-bla reporter, EGF-induced, beta-lactamase ratio, 5 h; at 17.2 µM (top of the series) unless noted;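 note: ME-180 reporter cells stimulated with EGF at its EC50 level; % is set by controls: 0 for no effect and ±100 for the full control effect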
Procedure, shortened: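 A ratiometric CCF4 readout (405 nm excitation; 460 and 530 nm emission) quantified AP-1-driven beta-lactamase in ME-180 cells after 5 h with compound and EC50 EGF; AC50 values were derived for activators and inhibitors.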

[2] = NFAT Signaling Pathway (AID 444); details: Jurkat NFAT-bla M1, carbachol, beta-lactamase ratio, 5 h; at 17.2 µM (top of the series) unless noted;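 note: carbachol stimulus at about its EC50 of 1 µM final; % is set by controls: 0 for no effect and ±100 for the full control effect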
Procedure, shortened: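 Jurkat cells carrying an NFAT-driven β-lactamase reporter and co-transfected muscarinic M1 receptor were treated with compound plus carbachol (1 uM final, an EC50 level) for 5 h at 37 °C. CCF4 loading followed for 1 h at RT; 460/530 nm ratio gave %activity.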

[3] = Stat Signaling Pathway (AID 446); details: ME-180 (cervical carcinoma) SIE beta-lactamase reporter, IL-6 stimulated, 5 h; at 17.2 µM (top of the series) unless noted;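 note: ME-180 cervical cancer cells given 40 pM IL-6 alongside compound; SIE-controlled beta-lactamase reporter measured as 460/530 nm FRET emission ratio; % is set by controls: 0 for no effect and ±100 for the full control effect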
Procedure, shortened: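 Normalization used AC90 stimulation (300 pM IL-6) and AC90 inhibition (125 nM pan-JAK inhibitor at 40 pM IL-6). The underlying signal is SIE-driven beta-lactamase in ME-180 cells after 5 h IL-6 exposure with compound.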

[4] = target: Glucocorticoid receptor (Homo sapiens) (UniProt P04150); test: GR-GFP Redistribution (AID 450;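 active = compounds whose dose series gives a full or clear partial fitted curve of increased nuclear translocation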; note: potency is the fitted concentration of half-maximal effect); details: U2OS GR-GFP nuclear translocation, laser cytometry, 2 h; series mostly up to 20.6 µM
Chain of Glucocorticoid receptor (Homo sapiens) (P04150 whole entry, looked up): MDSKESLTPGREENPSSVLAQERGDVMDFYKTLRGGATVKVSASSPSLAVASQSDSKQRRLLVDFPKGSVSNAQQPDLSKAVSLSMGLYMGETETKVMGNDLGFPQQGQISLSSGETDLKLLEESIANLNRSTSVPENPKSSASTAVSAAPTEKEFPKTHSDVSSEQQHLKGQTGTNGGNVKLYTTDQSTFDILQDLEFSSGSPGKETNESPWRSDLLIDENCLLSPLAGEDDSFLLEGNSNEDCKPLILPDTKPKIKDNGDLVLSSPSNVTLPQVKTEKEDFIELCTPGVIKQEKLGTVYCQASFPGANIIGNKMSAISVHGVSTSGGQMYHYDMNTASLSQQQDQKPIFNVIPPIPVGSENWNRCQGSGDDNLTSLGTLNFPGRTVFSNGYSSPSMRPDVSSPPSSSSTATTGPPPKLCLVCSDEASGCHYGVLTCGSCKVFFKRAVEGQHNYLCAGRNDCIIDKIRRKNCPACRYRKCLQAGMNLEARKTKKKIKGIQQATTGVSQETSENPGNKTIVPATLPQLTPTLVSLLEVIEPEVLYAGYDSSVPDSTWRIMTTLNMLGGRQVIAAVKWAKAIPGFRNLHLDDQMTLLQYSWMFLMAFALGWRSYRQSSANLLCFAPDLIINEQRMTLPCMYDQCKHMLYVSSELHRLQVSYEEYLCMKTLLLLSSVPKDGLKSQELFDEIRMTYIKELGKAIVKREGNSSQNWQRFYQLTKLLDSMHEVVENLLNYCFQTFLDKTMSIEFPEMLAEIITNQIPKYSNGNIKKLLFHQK

COc1cccc(-c2nnc3sc(-c4ccco4)nn23)c1
inactive: activity change, negative = inhibition [1] -6.59% | activity change, negative = inhibition [2] 7.27% | activity, negative = inhibition [3] -1.01% | Potency [4] > 20.6 µM

COCCNC(=O)C(C#N)c1nc2ccccc2nc1N1CCN(Cc2ccc3c(c2)OCO3)CC1 (centres undefined)
inactive: activity change, negative = inhibition [1] -20.2% | activity change, negative = inhibition [2] -26.8% | activity, negative = inhibition [3] 4.46% | Potency [4] > 20.6 µM

O=C1CC(c2ccccc2)n2nc(N3C(=O)c4ccccc4C3=O)nc2N1 (centres undefined)
inactive: activity change, negative = inhibition [1] 0.103% | activity change, negative = inhibition [2] -10.6% | activity, negative = inhibition [3] -7.82% | Potency [4] > 20.6 µM

COc1ccc(C2C(C#N)=C(N)SC(N)=C2C#N)cc1OC
inactive: activity change, negative = inhibition [1] 5.54% | activity change, negative = inhibition [2] 29.6% | activity, negative = inhibition [3] 3.8% | Potency [4] > 20.6 µM

N#Cc1c(-c2ccco2)cc(C2CC2)nc1N
inactive: activity change, negative = inhibition [1] -6.96% | activity change, negative = inhibition [2] 9.72% | activity, negative = inhibition [3] -18.4% | Potency [4] > 20.6 µM

COC(=O)CC1=C(C(=O)OC)C(c2cccc(OCC(N)=O)c2)C(C#N)=C(N)O1 (centres undefined)
inactive: activity change, negative = inhibition [1] 26.1% | activity change, negative = inhibition [2] -17.4% | activity, negative = inhibition [3] 6.6% | Potency [4] > 20.6 µM

O=C(CN1C(=O)c2ccccc2C1=O)NCc1ccccn1
inactive: activity change, negative = inhibition [1] -3.27% | activity change, negative = inhibition [2] 16.6% | activity, negative = inhibition [3] 10.5% | Potency [4] > 20.6 µM

CCCCCSc1nc(C)c(CC(=O)O)c(=O)[nH]1
inactive: activity change, negative = inhibition [1] -1.76% | activity change, negative = inhibition [2] 15.5% | activity, negative = inhibition [3] 12.4% | Potency [4] > 20.6 µM

CCN(CC)CCN1C(=O)c2ccccc2NC1c1cc(OC)c(OC)c(OC)c1 (centres undefined)
inactive: activity change, negative = inhibition [1] 8.96% | activity change, negative = inhibition [2] 5.73% | activity, negative = inhibition [3] 10.5% | Potency [4] > 20.6 µM

CCOC(=O)C(c1ccccc1)N1CCN(c2ccc(OC)cc2)CC1 (centres undefined)
inactive: activity change, negative = inhibition [1] -19.8% | activity change, negative = inhibition [2] 19.4% | activity, negative = inhibition [3] 4.69% | Potency [4] > 20.6 µM

O=c1c(-c2ccc(Cl)cc2)[n+]([O-])c2ccccc2n1O
inactive: activity change, negative = inhibition [1] -1.42% | activity change, negative = inhibition [2] -15.3% | activity, negative = inhibition [3] -2.31% | Potency [4] > 20.6 µM

O=C(CN1C(=O)c2ccccc2S1(=O)=O)NCCSCc1ccco1
inactive: activity change, negative = inhibition [1] -8.94% | activity change, negative = inhibition [2] 8.79% | activity, negative = inhibition [3] -4.36% | Potency [4] > 20.6 µM

O=C(CCN1CCCCC1)Nc1cccc(Cl)c1
inactive: activity change, negative = inhibition [1] 7.3% | activity change, negative = inhibition [2] -23.2% | activity, negative = inhibition [3] -0.895% | Potency [4] > 20.6 µM

COC(=O)C(C)Sc1nc2c(c(=O)n(C)c(=O)n2C)n1CCC(C)C (centres undefined)
inactive: activity change, negative = inhibition [1] -4.73% | activity change, negative = inhibition [2] 7.85% | activity, negative = inhibition [3] -10.8% | Potency [4] > 20.6 µM

O=C(Nc1nccs1)NC(C(F)(F)F)C(F)(F)F
inactive: activity change, negative = inhibition [1] -10.3% | activity change, negative = inhibition [2] 9.14% | activity, negative = inhibition [3] 10.4% | Potency [4] > 20.6 µM

Cc1c(C)[n+](=O)c2c(n1[O-])CCC2
inactive: activity change, negative = inhibition [1] 0.615% | activity change, negative = inhibition [2] -5.07% | activity, negative = inhibition [3] -0.102% | Potency [4] > 20.6 µM

Cc1[nH]c(=O)[nH]c(=O)c1S(=O)(=O)N1CCCC1
inactive: activity change, negative = inhibition [1] 11.7% | activity change, negative = inhibition [2] -7.3% | activity, negative = inhibition [3] 12% | Potency [4] > 20.6 µM

Cc1nc(NCCO)c(C#N)c2c1COC(C)(C)C2
inactive: activity change, negative = inhibition [1] -5.08% | activity change, negative = inhibition [2] 2.21% | activity, negative = inhibition [3] 4.18% | Potency [4] > 20.6 µM

Cn1ncc(N=Cc2ccccc2O)c1C(=O)Nc1ccccc1
inactive: activity change, negative = inhibition [1] -7.55% | activity change, negative = inhibition [2] 7.01% | activity, negative = inhibition [3] 0.0885% | Potency [4] > 20.6 µM

CCN(CC)CCN1C(=O)C(=O)/C(=C(/O)c2ccc(OC)cc2)C1c1ccco1 (centres undefined)
inactive: activity change, negative = inhibition [1] -1.18% | activity change, negative = inhibition [2] -15.2% | activity, negative = inhibition [3] 3.92% | Potency [4] > 20.6 µM

CC(NC(=O)Nc1nccs1)(C(F)(F)F)C(F)(F)F
inactive: activity change, negative = inhibition [1] 4.62% | activity change, negative = inhibition [2] 15.9% | activity, negative = inhibition [3] 5.57% | Potency [4] > 20.6 µM

COc1ccc2[nH]c(C)c(C(=O)CN3CC(C)OC(C)C3)c2c1 (centres undefined)
inactive: activity change, negative = inhibition [1] 0.748% | activity change, negative = inhibition [2] -1.69% | activity, negative = inhibition [3] 2.01% | Potency [4] > 20.6 µM

CN1CCN(c2nc(C(N)=O)cc(-c3ccccc3)n2)CC1
inactive: activity change, negative = inhibition [1] -1.1% | activity change, negative = inhibition [2] -3.4% | activity, negative = inhibition [3] 20.9% | Potency [4] > 20.6 µM

c1cncc(-c2nnc3sc(-c4ccco4)nn23)c1
inactive: activity change, negative = inhibition [1] -2.13% | activity change, negative = inhibition [2] 4.1% | activity, negative = inhibition [3] -6.03% | Potency [4] > 20.6 µM

O=C(C1CC1(c1ccccc1)c1ccccc1)N1CCOCC1 (centres undefined)
inactive: activity change, negative = inhibition [1] -9.16% | activity change, negative = inhibition [2] 10.4% | activity, negative = inhibition [3] 0.797% | Potency [4] > 20.6 µM

CCCC1Cc2c(sc3nc(SC)nc(N)c23)CO1 (centres undefined)
inactive: activity change, negative = inhibition [1] -3.09% | activity change, negative = inhibition [2] -10.7% | activity, negative = inhibition [3] -1.16% | Potency [4] > 20.6 µM
